# Assay outcomes as filed in PubChem BioAssay.
# Only a sample is shown.
# aSyn UTR act: Activators via SNCA 5'UTR binding, MLPCN | activity score, % (tested at 7.5 µM), hits read low | 300,000 compounds, 7.1% hits | AID 1814 | alpha-synuclein 5'UTR reporter, activators screen; in the data active = activity score below about -60%
# Numbers stand for hits; i = inactive.
SMILES,aSyn UTR act
COc1ccc(-c2csc(-c3cccnc3)n2)cc1C,-243
CCOc1ccc(CC(=O)Nc2ccc(-c3ccc4nnc(C)n4n3)cc2)cc1,-87
COc1ccc(Nc2nccc3c2nnn3C)cc1,-144
O=C(Nc1ccc(Cl)cc1Cl)C1=Cc2ccccc2OC1,-192
CCc1ccc(/C=N/N2CCN(c3ccccn3)CC2)cc1,-108
CN(C)CCCN(C(=O)C1=COCCO1)c1nc2ccc(Br)cc2s1,-63
c1ccc(N=Nc2ccc3cccccc2-3)cc1,-259
Cc1cccnc1NC(=O)Nc1ccccc1,-141
Cc1nc(-c2ccc(Cl)cc2)sc1C1(C)CC(c2ccccc2)=NO1 (stereo not drawn),-134.2
CCN(CC)c1ccc(-n2cc3c(=O)n(C)c(=O)n(C)c3c2)cc1,-118.1
O=c1sc(/C=N/Nc2ccccc2)c(Cl)n1Cc1ccccc1,-84
Cc1cc(C)c(NC(=O)CCN2CCN(Cc3ccccc3)CC2)c(C)c1,i
COc1ccccc1Oc1ccc(-c2cnc3ccccc3n2)cc1[N+](=O)[O-],-74.0
O=C(COc1ccc(F)cc1)c1c(O)cc(O)cc1O,-79
COc1cc(SC)ccc1C(=O)NCC1CCCCC1,-67.2
Clc1ccccc1-c1nnc(-c2cccs2)o1,-215
CCOc1ccc(C(=O)NCc2cccs2)cc1,-105
O=c1c2c(nc3cc(-c4ccc(Br)cc4)[nH]n13)CCCC2,-94.5
c1ccc(CNc2nc(NCc3ccccc3)c3ccccc3n2)cc1,i
COC(=O)c1ccc(N2CCN(C)CC2)c(NC(=O)COc2ccc(OC)cc2)c1,-68
O=C(NC(=S)Nc1ccc(F)cc1)C1CCCCC1,-63
c1cnc(SCCCOc2ccc3ccccc3c2)nc1,-68
C=C1CCC2[C@](C)(CO)[C@H](O)CC[C@@]2(C)[C@@H]1C/C=C1\C(=O)OC[C@H]1O (stereo partly drawn),-151.1
COc1cccc(/C(C)=N/N=C(\C)c2cccc(OC)c2)c1,-275.4
NNc1nc(-c2ccccc2Cl)nc2sc3c(c12)CCCC3,-200
SMILES,aSyn UTR act
Cc1c(C(=O)Nc2ccc(Br)cc2)cnn1C,-112.1
CCC(=O)NC(c1ccc(C)cc1)c1ccc2cccnc2c1O (stereo not drawn),i
CC(C)C(=O)Nc1cccc(C(=O)Nc2nnc(C(C)C)s2)c1,-120
Cc1ccc(OCCCN2CCOCC2)c([N+](=O)[O-])c1,-82.0
CCOC(=O)c1ccc(Nc2nc(-c3cccnc3)nc3ccccc23)cc1,-102.6
Cc1cccc(NC(=O)c2sc3nc(N)c(C#N)cc3c2N)c1,-156
O=S(=O)(Nc1cccc(-c2ccc(N3CCCCCC3)nn2)c1)c1ccccc1F,-127.7
NC(=O)C1CCCN(C(=S)Nc2cccc3ccccc23)C1 (stereo not drawn),-90
O=C(CC(SCCO)c1ccc2c(c1)OCO2)c1cccs1 (stereo not drawn),-193.5
COc1cccc(C(=O)Nc2cnn(C(C)C)c2)c1,-113.7
CCn1c(C)nc2cc(C(=O)NNC(=S)Nc3ccccc3)ccc21,-164
Cc1cc(C(=O)NCCC2=CCCCC2)c(C)o1,-123
N/C(=N\OC(=O)c1ccc([N+](=O)[O-])cc1)c1cccnc1,-91.8
COC(=O)Nc1ccc(S(=O)(=O)N2CCCc3ccccc32)cc1,i
Cc1cc(SCC(=O)c2ccccc2)nc(C)n1,-115
O=C(/C=C/c1ccc(Cl)cc1Cl)NC(=S)Nc1ccc(CN2CCOCC2)cc1,-71
CCN(CC)c1ccc(/C=N/NC(=O)C2CC2)cc1,-61.8
CCCN1Cc2cccc(C(=O)Nc3ccc(-c4nc5ccccc5[nH]4)cc3)c2C1=O,-61.6
Oc1ccc(/C=N/n2cc(-c3ccccc3)[nH]c2=S)cc1,-92
CC(=O)Nc1ccc(NC(=O)c2cc(-c3cc(C)cc(C)c3O)n[nH]2)cc1,-108
CC(=O)Nc1cccc(-c2nc3ccc(NC(C)=O)cc3s2)c1,-133
O=Cc1c(-c2ccccc2)cc2oc3ccccc3cc1-2,-119.4
CN(C(=O)c1ccco1)c1nnc(C23CC4CC(CC(C4)C2)C3)s1,-143.5
Cc1ccc(Cn2cccc(NC(=O)c3ccco3)c2=O)cc1,-78.5
O=C(Nc1cccc(F)c1)NC1CCCCC1,-156.3
SMILES,aSyn UTR act
Fc1ccc(Nc2nc3ccccc3s2)cc1,-207
NNc1nc2ccccc2c(=O)n1Cc1ccccc1,-132.7
Cn1c(N)c(C(=O)Nc2ccc3ccccc3c2)sc1=S,-186.2
Cc1ccc(O)c(NC(=O)c2ccco2)c1,-66
CCN(CC)c1ccc(/C=N/NC(=O)c2ccc(Br)o2)cc1,-160.3
CN(C)S(=O)(=O)c1ccc2nc(NC(=O)c3cccnc3)sc2c1,-68
Cc1cc(N)n(-c2ccc3ccccc3c2)n1,-119
CCc1ccc(-c2nc(CSCC(=O)NCc3ccco3)c(C)o2)cc1,i
Nc1ccc(OCCc2ccccc2)cc1,-76
CCCS(=O)(=O)c1nc(S(=O)(=O)c2ccc(C)cc2)c(N2CCC(C(N)=O)CC2)s1,-75.1
c1ccc2[nH]c(SCC3CCCCO3)nc2c1 (stereo not drawn),-76.3
O=C(Nc1ccc(S(=O)(=O)N2CCc3ccccc32)cc1)c1ccc2c(c1)OCO2,-72.9
CC(=O)Nc1ccc(NC(=O)c2cc(-c3ccc(C)c(C)c3O)n[nH]2)cc1,-170
Oc1cccc(/C=N/Nc2ncnc3c2ncn3Cc2ccccc2)c1,-77
Fc1cccc(NC(=S)NCCc2ccccc2)c1,-71
CN(C)c1oc(-c2ccc(OCc3ccccc3)cc2)nc1C#N,-109
CC(C)(C)C1(C)OC(=O)C(=Cc2ccc(OCC(=O)Nc3ccccc3)cc2)C(=O)O1 (stereo not drawn),-84
CC(=O)O[C@H]1C(=O)[C@@]2(C)C([C@H](OC(=O)c3ccccc3)[C@]3(O)C[C@H](OC(=O)[C@H](O)[C@@H](NC(=O)c4ccccc4)c4ccccc4)C(C)=C1C3(C)C)[C@]1(OC(C)=O)CO[C@@H]1C[C@H]2O (stereo partly drawn),i
O=C(CCNc1ccc(Cl)cc1)c1cccs1,-89.3
Cc1ccc2nc(NC(=O)c3ccc(Cl)s3)sc2c1,-132.7
COc1ccc(/C=N/Nc2ncc(Br)cn2)c(OC)c1,-139.3
CCOc1ccc(-c2nc(C#N)c(NC3CC3)o2)cc1,-95.2
COc1cc2sc3ccc(-c4ccc(N(C)C)nc4)cc3c(=O)c2cc1OC,-141
O=C1/C(=C/c2cccc3ccccc23)CCCc2ccccc21,-106.0
CCCCN(C)C(=O)CCC(=O)Nc1ccc2nc(N3CCOCC3)cc(C)c2c1,-76
SMILES,aSyn UTR act
Cc1occc1C(=O)Nc1cccc2ccccc12,-172.0
CCOC(=O)c1ccc(NC(=O)C2CCCN(c3cnccn3)C2)cc1 (stereo not drawn),-88
COc1ccc(-c2nnc(SCC(C)C)o2)cc1,-102
O=C(N/N=C/c1cccnc1)c1cccs1,-82
Cc1ccnc(N/N=C/c2ccccc2)n1,-89.6
O=C(/C=C/c1ccc(F)cc1)NCc1ccco1,-75
CCCn1c(=O)c2ccccc2n2c(SCc3nc4ccccc4s3)nnc12,-160
CN(Cc1cccs1)C(=O)CCCc1c[nH]c2ccccc12,-133
CCCCn1c(-c2ccccc2)cnc1SCC(=O)NCCc1ccc(OC)c(OC)c1,-135.8
Cc1ccc(NP(=O)(c2ccc(N(C)C)cc2NC(=O)c2cccs2)N2CCOCC2)cc1 (stereo not drawn),-91
COc1ccc2c(c1OC)C(=O)N1c3ccccc3C(=O)N(c3ccccc3F)C21 (stereo not drawn),i
COc1cccc(CNc2cc(C)ccn2)c1O,-94.0
CC(=O)c1cc(NC(=O)c2ccc(C)cc2)c(=O)oc1/C=C/N(C)C,-78.2
CC(=O)c1sc(NC(=O)c2cccc(C)c2)nc1C,-131
Cc1nn(C)cc1/C=N/NC(=S)Nc1ccccc1,-137
O=C(COC(=O)c1cccs1)Nc1nc(-c2ccccc2)cs1,-90
COc1ccc(/C(C)=N/NC(=O)OC(C)(C)C)cc1[N+](=O)[O-],-68
Cc1ccc(Oc2nn[nH]n2)cc1,-77
COc1ccc(Cn2c(SCc3ccc(C)cc3)nc3cc(OC)c(OC)cc3c2=N)cc1Cl,i
